Source: the supplement of paper PMC10849652
About 7,900 targets were measured; listed, in parts, are those with a hit and a random draw of the rest. About 0.6% of all pairs of compound and target were hits.

Each target was assayed with Cc1nc(Nc2ncc(C(=O)Nc3c(C)cccc3Cl)s2)cc(N2CCN(CCO)CC2)n1 [dasatinib] (assay: log2 fold change, soluble protein after heating vs DMSO (PISA); higher = thermal stabilisation; K562 cells, 10 uM, 30 min; active = over 0.2 and 3.5 SD of the protein, either way, in both replicates (recomputed)).
Method in brief: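 Values are thermal stability changes relative to control samples and are taken from duplicates. They are stated as log2 fold changes. Before quantification by TMTpro 16plex LC-MS/MS with equalised channel sums, K562 cells at 2×10^6 cells/mL were treated with 10 μM compound for 30 min, heated in aliquots for 3 min across 48°C-58°C, pooled, extracted in PBS with 0.5% NP-40 at 4°C, and centrifuged at 21,000xg for 90 min to give the soluble supernatant.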

Sequence of UniProt Q86VQ1 (Q86VQ1 whole entry, looked up): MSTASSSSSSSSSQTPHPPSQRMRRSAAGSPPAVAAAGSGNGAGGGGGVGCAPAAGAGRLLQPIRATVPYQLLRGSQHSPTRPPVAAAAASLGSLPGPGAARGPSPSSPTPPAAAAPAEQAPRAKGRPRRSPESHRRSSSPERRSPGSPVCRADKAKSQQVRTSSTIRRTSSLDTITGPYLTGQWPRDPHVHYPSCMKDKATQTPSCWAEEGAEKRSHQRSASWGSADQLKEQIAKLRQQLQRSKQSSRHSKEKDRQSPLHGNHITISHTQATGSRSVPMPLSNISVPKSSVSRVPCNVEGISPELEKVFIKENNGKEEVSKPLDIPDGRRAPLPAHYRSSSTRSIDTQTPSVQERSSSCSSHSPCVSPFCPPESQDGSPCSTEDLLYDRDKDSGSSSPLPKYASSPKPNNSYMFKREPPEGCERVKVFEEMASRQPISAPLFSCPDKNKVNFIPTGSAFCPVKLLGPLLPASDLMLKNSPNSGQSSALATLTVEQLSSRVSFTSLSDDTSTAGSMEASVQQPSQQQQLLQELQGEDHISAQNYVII
Sequence of UniProt P50213 (P50213 whole entry, looked up): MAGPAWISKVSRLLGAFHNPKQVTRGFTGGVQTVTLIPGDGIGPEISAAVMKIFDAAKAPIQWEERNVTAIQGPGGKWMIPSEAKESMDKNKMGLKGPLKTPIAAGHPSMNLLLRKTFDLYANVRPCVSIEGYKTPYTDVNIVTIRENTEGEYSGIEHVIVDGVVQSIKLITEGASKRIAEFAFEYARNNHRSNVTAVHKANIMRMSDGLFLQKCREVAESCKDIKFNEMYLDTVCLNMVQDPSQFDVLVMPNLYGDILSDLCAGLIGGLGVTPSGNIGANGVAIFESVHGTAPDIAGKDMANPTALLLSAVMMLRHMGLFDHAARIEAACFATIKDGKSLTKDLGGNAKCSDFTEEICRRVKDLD
Sequence of UniProt Q00688 (Q00688 whole entry, looked up): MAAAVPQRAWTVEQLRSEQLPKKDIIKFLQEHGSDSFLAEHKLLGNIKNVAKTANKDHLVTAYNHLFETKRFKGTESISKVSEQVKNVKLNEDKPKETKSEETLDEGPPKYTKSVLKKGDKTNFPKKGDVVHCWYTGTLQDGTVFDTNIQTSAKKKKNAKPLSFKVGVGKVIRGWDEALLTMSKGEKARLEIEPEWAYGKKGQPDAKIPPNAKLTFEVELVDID
Sequence of UniProt P00367 (P00367 whole entry, looked up): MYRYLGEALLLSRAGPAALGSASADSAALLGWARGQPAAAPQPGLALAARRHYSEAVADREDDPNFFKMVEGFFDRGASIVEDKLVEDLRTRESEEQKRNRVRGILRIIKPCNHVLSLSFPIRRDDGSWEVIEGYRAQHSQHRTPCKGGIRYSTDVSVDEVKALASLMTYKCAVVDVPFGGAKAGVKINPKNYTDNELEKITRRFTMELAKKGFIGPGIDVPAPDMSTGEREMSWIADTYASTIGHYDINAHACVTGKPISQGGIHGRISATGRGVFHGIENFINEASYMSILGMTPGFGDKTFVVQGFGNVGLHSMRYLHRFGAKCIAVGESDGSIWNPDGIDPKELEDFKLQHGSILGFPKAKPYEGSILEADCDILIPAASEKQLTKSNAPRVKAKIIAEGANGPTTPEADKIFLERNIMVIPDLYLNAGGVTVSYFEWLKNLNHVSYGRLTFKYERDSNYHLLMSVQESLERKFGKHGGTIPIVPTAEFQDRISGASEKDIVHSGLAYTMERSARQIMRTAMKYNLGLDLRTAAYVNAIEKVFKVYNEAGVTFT
Sequence of UniProt Q12894 (Q12894 whole entry, looked up): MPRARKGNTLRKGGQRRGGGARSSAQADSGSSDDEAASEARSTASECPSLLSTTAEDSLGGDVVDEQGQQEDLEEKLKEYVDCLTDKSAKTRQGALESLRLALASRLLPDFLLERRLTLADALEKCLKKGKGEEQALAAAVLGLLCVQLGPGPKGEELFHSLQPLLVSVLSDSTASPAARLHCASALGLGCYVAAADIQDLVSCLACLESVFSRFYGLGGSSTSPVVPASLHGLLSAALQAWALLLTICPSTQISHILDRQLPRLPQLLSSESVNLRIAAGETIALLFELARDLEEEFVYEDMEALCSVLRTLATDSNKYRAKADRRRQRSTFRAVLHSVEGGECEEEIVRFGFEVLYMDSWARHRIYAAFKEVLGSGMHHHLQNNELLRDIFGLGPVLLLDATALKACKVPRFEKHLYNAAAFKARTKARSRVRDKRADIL
Sequence of UniProt Q7Z4Q2 (Q7Z4Q2 whole entry, looked up): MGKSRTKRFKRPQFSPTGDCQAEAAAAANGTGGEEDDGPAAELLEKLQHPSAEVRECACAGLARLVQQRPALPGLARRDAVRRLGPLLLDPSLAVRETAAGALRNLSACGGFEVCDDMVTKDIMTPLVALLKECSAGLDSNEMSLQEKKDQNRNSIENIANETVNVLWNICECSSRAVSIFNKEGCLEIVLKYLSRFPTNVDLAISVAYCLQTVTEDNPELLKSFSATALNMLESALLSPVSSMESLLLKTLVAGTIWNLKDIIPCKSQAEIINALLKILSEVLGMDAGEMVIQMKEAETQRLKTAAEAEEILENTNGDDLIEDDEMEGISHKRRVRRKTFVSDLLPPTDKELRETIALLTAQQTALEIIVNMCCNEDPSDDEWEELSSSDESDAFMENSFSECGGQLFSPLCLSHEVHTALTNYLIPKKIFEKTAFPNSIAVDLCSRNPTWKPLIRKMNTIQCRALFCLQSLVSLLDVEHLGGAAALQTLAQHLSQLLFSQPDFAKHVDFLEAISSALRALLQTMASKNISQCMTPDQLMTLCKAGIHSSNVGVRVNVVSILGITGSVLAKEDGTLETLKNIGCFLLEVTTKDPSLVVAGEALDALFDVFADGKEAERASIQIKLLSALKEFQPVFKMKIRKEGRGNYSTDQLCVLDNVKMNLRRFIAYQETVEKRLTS
Sequence of UniProt Q969S8 (Q969S8 whole entry, looked up): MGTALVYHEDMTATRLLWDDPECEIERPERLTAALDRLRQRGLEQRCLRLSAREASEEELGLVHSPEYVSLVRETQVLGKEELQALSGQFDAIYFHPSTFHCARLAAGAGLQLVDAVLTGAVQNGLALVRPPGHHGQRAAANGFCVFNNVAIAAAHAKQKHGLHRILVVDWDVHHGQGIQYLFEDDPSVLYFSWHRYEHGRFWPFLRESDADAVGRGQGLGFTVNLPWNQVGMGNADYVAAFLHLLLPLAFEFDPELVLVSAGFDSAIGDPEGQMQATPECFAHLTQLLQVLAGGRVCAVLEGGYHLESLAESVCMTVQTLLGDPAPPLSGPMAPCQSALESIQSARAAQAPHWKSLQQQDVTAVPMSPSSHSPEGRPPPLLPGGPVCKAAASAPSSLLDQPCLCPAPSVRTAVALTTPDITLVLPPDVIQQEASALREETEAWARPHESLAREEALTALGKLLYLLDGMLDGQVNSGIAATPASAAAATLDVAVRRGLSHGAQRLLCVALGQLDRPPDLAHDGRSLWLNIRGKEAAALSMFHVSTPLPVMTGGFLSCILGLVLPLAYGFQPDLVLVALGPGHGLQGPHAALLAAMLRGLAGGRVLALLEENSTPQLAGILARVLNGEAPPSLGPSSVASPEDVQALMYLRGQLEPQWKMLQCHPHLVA
Sequence of UniProt P04066 (P04066 whole entry, looked up): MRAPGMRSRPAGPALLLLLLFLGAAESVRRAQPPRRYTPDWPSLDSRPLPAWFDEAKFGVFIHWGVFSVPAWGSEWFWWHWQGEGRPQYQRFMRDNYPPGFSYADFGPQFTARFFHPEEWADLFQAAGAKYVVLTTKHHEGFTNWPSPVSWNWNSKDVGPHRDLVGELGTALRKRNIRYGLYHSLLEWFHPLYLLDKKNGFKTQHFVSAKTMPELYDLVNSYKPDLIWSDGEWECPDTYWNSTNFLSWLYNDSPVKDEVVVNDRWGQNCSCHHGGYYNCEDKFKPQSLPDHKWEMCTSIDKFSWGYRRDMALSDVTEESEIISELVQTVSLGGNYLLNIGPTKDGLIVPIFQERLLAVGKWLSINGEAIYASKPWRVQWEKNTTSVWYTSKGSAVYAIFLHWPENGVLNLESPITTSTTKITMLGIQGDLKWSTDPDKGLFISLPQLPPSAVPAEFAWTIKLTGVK
Sequence of UniProt Q02790 (Q02790 whole entry, looked up): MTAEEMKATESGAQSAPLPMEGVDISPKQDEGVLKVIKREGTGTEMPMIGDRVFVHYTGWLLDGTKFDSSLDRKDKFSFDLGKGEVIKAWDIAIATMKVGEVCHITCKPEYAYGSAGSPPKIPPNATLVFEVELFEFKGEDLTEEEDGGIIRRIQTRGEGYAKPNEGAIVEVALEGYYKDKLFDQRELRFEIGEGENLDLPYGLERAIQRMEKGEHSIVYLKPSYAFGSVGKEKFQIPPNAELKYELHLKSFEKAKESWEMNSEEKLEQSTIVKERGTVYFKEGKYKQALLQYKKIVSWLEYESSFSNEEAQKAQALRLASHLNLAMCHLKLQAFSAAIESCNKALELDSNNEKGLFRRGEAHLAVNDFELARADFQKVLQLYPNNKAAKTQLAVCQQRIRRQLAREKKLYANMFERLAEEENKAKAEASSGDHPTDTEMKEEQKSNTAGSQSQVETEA
Sequence of UniProt P06865 (P06865 whole entry, looked up): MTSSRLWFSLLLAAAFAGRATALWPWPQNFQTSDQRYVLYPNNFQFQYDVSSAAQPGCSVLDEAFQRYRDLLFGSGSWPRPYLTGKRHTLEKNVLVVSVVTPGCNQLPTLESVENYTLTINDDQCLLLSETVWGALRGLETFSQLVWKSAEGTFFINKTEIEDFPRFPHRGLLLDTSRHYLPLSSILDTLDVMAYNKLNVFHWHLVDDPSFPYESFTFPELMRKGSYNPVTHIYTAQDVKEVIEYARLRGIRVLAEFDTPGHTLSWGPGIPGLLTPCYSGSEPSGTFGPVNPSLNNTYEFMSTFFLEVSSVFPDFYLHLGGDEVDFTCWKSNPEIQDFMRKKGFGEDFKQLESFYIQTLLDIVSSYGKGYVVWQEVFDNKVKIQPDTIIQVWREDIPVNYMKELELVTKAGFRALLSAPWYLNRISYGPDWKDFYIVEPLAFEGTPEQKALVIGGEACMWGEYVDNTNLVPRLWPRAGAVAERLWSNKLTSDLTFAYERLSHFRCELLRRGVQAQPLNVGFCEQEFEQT

log2 fold change, inactive:
FUBP3 (UniProt Q96I24) -0.024
FKBP3 (UniProt Q00688) -0.003
HDAC6 (UniProt Q9UBN7) -0.107
GALK1 isoform 2 (UniProt P51570) -0.043
IFRD2 isoform 2 (UniProt Q12894) 0.028
FKBP7 (UniProt Q9Y680) 0.064
HEATR3 (UniProt Q7Z4Q2) -0.073
FKBP4 (UniProt Q02790) -0.114
GABARAPL2 (UniProt P60520) -0.014
GIGYF2 (UniProt Q6Y7W6) -0.22
GSR (UniProt P00390) 0.02
GNAS (UniProt Q5JWF2) 0.064
HIST2H2BF isoform 2 (UniProt Q5QNW6) 0.147
HLTF (UniProt Q14527) -0.035
GALNT4 (UniProt Q8N4A0) -0.021
FBXO7 (UniProt Q9Y3I1) -0.102
GMEB1 (UniProt Q9Y692) -0.06
GLUD1 (UniProt P00367) 0.056
FANCI (UniProt Q9NVI1) -0.118
HDAC10 (UniProt Q969S8) -0.027
FUCA1 (UniProt P04066) -0.009
GUK1 isoform 2 (UniProt Q16774) -0.109
GOLGB1 isoform 2 (UniProt Q14789) 0.08
FANCD2 isoform 1 (UniProt Q9BXW9) -0.167
IDH3A (UniProt P50213) -0.005
GLCCI1 (UniProt Q86VQ1) -0.066
FMC1 (UniProt Q96HJ9) 0.006
GABPA (UniProt Q06546) -0.12
GEMIN5 (UniProt Q8TEQ6) -0.099
GLS (UniProt O94925) -0.154
HEXA (UniProt P06865) 0.016
GEMIN2 (UniProt O14893) 0.049
GNPAT (UniProt O15228) 0.014
HNRNPH2 (UniProt P55795) -0.061
HNRNPH1 (UniProt P31943) -0.083
